Screening results: PubChem BioAssay, several laboratories
In the library only some 1.5% were active in any assay of this set; here they are far more common.
Bcl-xL primary = blocks human Bcl-xL binding to Bim BH3 peptide | inhibition, % at 10.9 µM | Q07817 | AID 2129 | GST-Bcl-xL / FITC-Bim BH3 peptide fluorescence polarization | 320,000 tested, 0.7% active;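 active = inhibition above the mean of all tested compounds plus 3 SD, cutoff set per campaign, cut at about 30% in these data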;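 also: 0% = DMSO wells and 100% = unlabeled Bim-BH3 peptide competitor; inhibitors lower millipolarization by displacing the labeled peptide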
Target sequence (Q07817 whole entry, looked up): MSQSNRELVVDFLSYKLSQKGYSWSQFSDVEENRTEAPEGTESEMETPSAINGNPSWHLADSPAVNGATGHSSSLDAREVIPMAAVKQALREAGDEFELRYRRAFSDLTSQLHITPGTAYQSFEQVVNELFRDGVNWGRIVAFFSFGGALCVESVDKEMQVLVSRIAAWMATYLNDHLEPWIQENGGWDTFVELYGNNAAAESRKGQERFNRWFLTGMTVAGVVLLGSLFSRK
GLD-1 TGE inh = GLD-1-TGE RNA interaction inhibition (C. elegans). inhibition, % at 5.96 µM. 320,000 tested, 0.44% active. Q17339. purified GLD-1 + fluorescein TGE RNA, fluorescence polarization;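 active = percent inhibition above a per-plate cutoff, the plate mean of test compounds plus 3 SD, cut at about 30% in these data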;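 also: 0% = DMSO wells with GLD-1 and probe and 100% = wells lacking GLD-1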
Target sequence (Q17339 whole entry, looked up): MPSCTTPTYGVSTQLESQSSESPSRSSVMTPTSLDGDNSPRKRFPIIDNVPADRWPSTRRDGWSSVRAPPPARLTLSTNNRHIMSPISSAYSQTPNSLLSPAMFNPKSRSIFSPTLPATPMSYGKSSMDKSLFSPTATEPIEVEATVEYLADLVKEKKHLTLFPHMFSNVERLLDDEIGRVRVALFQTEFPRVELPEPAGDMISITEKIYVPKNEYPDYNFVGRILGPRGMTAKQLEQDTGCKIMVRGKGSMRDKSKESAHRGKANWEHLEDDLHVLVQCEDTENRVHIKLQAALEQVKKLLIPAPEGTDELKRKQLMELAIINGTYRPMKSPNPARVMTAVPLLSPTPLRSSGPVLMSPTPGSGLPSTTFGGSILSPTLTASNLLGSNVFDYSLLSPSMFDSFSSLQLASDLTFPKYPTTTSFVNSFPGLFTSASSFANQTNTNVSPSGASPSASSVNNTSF
EBV gp42 inh = EBV gp42 inhibition; Q1HVG2; Fluorescence polarization binding assay, mP read-out; inhibition, % (tested at 21.74 µM); 220,000 tested, 0.42% active; AID 1085; in the data active = inhibition above about 50%
MEX-5 binding = C. elegans MEX-5 TCR-2 RNA binding activity; activity score (negative = inhibition of binding), % at 10 µM; MEX-5/FITC-TCR2 RNA binding, fluorescence polarization; stronger effect = lower value; 300,000 tested, 0.38% active; Q9XUB2;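 active = inhibition past about -25% in most replicates, and total fluorescence under double the plate's negative control median, limit read from the data; inconclusive = replicates evenly split on the limit, or fluorescence at least double controls; inactive = too little inhibition in most replicates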;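 also: 0% = DMSO and -100% = 5 µM competing unlabeled TCR2 RNA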
MCL1-BIM inh = inhibitors of human MCL1 binding to BIM-BH3 peptide. inhibition, % at 10.9 µM. GST-MCL1 / FITC-Bim-BH3 fluorescence polarization. Q07820. AID 2057. 320,000 tested, 0.68% active;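 active = inhibition above the mean inhibition of all tested compounds plus 3 SD, set per campaign, cut at about 40% in these data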;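 also: 0% = DMSO wells and 100% = unlabeled Bim-BH3 peptide control; higher means more loss of mP so more displacement of Bim peptide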
E coli Lon inh = E. coli protease La inhibition; 360,000 tested, 0.42% active; AID 602123; purified E. coli Lon protease, fluorescence polarization; inhibition, % at 7.94 µM; P0A9M0; in the data active = inhibition above about 13%, passing the limit was not always enough;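 also: 0% = enzyme with probe and DMSO and 100% = no enzyme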
BCLXL inh confirm = counter-screen for MCL1 inhibitors: confirmation of human Bcl-xL inhibitors; GST-Bcl-xL / FITC-Bim BH3 peptide FP binding; 1,700 tested, 54% active; inhibition, % at 10.9 µM; shares compounds with MCL1-BIM inh;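 active = inhibition above a cutoff equal to the mean inhibition of all tested compounds plus 3 SD, cut at about 30% in these data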;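 also: 0% = DMSO wells and 100% = unlabeled Bim BH3 control peptide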
MCL1 BIM confirm = MCL1-BIM-BH3 interaction inhibition, confirmation. shares compounds with MCL1-BIM inh. GST-MCL1 / FITC-Bim-BH3 fluorescence polarization. inhibition, % at 10.9 µM. 1,700 tested, 61% active. AID 2168;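 active = inhibition above the average of all tested compounds plus 3 SD, cut at about 40% in these data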;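 also: 0% = DMSO wells and 100% = unlabeled Bim-BH3 control peptide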
GLD-1 TGE cf = GLD-1 TGE RNA interaction inhibition, confirmation; shares compounds with GLD-1 TGE inh; GLD-1/FL-TGE RNA fluorescence polarization, biochemical; inhibition, % at 5.96 µM; 550 tested, 10% active;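 active = average inhibition across triplicates above the hit cutoff set in the primary screen, cut at about 32% in these data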;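 also: 0% = GLD-1 with RNA probe and DMSO and 100% = wells lacking GLD-1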
eLon confirm = confirmation of E. coli Lon protease inhibitors; purified E. coli Lon, fluorescence polarization; inhibition, % at 7.94 µM; 1,400 tested, 31% active; shares compounds with E coli Lon inh; in the data active = inhibition above about 16%;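 also: 0% = enzyme with probe and DMSO and 100% = no enzyme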
* marks the source's active call; other numbers are inactive results; u = inconclusive; x = no result shown; + = active, no number.

SMILES	Bcl-xL primary	GLD-1 TGE inh	EBV gp42 inh	MEX-5 binding	MCL1-BIM inh	E coli Lon inh	BCLXL inh confirm	MCL1 BIM confirm	eLon confirm	others
COc1cc(O)cc2cc3c(c(O)c12)C(=O)CC(C)(O)O3 (stereo unspecified)	37.5*	34.2*	32.8	x	43.1*	18.4*	x	x	24.0*	GLD-1 TGE cf=48.6*
CCCc1cc(=O)[nH]c(SCC(=O)NCCC2=CCCCC2)n1	-1.2	5.1	-12.3	-0.3	5.5	-3.6	x	x	x
Cc1cc(C)n2nc3nc4c(cc3c2n1)CCCC4	111.0*	38.5*	2.2	-6.1	105.6*	55.8*	21.5	18.5	13.5
CC1(C(=O)Nc2ccccc2F)CCN1C(=O)Cc1ccc(-c2ccccc2)cc1 (stereo unspecified)	x	x	x	x	x	10.5	x	x	x
O=C1C2C3C=CC(C4CC34)C2C(=O)N1/N=C/c1ccc(-c2ccc(F)cc2[N+](=O)[O-])o1 (stereo unspecified)	74.1*	55.2*	-9.3	-5.8	83.9*	18.6*	19.9	29.9	71.1*	GLD-1 TGE cf=-8.0
O=C(CNC(=O)c1cccs1)N/N=C/c1ccc(O)cc1O	10.3	6.3	2.6	-1.5	14.7	-2.0	x	x	x
CC1(C)Cc2c(c(-c3ccco3)[nH]c(=O)c2C#N)CS1	109.8*	93.5*	31.9	-22.7	148.2*	33.5*	94.4*	125.4*	28.6*
CCCN1CCN(S(=O)(=O)c2cn(C)nc2C)CC1	66.2*	26.7	x	-22.5	84.4*	21.9*	76.9*	96.0*	14.2
CNc1ccc2c3c(cccc13)C(=O)N(C)C2=O	178.5*	119.0*	x	u	+	+	+	+	+
COc1ccccc1N1C(=O)c2cccc3c(N(C)CCO)ccc(c23)C1=O	183.0*	171.5*	x	4.0	+	175.6*	128.4*	151.8*	76.1*
Cn1cc(/C=N/NC(=O)c2cc3cc(Br)ccc3o2)c2ccccc21	-10.7	4.9	-37.3	-1.4	-12.4	-6.1	x	x	x
Cc1ccc(-c2nc(-c3ccncc3)no2)cc1C	3.6	37.2*	x	1.9	5.3	2.4	x	x	x	GLD-1 TGE cf=-1.8
Cn1cccc1/C=C(/C#N)C(N)=S	5.3	-9.2	-3.8	-2.1	15.0	0.3	x	x	x
O=C(NCCO)c1ccc(Cl)c(Cl)c1	3.1	0.5	-0.8	1.1	7.3	-0.2	x	x	x
N#Cc1ccc(Oc2cccc3cccnc23)c([N+](=O)[O-])c1	149.7*	125.4*	x	-6.1	177.4*	101.4*	33.0*	50.8*	13.2
Cc1ccc(O)c(NC(=O)C2CC(c3cccc(Br)c3)=NO2)c1 (stereo unspecified)	2.7	6.2	x	-0.1	0.9	0.2	x	x	x
O=C(O)C1CCCC2CN3CCc4c([nH]c5ccccc45)C3C(O)C21 (stereo unspecified)	86.4*	34.8*	x	-9.9	104.0*	20.3*	29.4	31.2	2.0
Cc1oc2c(O)c(O)ccc2c(=O)c1-c1ccc(Cl)cc1	24.8	1.2	x	-1.2	43.3*	16.1*	58.1*	81.3*	13.4
Cc1c(O)cnc2nn(-c3ccccc3)c(=N)n12	x	x	x	x	x	-33.3	x	x	x
COc1ccc(S(=O)(=O)Nc2c(NC3CCCCC3)c3ccccc3oc2=O)cc1OC	0.8	-3.5	x	0.3	-2.8	-6.1	x	x	x
O=C(CSc1nnc(CNC(=O)c2cccs2)o1)Nc1ccc(Cl)cc1	2.2	-3.6	x	x	-0.6	1.6	x	x	x
Cc1ccc2c3c(cccc13)-c1ccccc1C2=O	36.5*	43.1*	62.0*	-9.7	42.1*	39.5*	27.1	30.6	20.4*	GLD-1 TGE cf=39.4*
Cn1c(=O)c2[nH]c(-c3ccccc3)c(O)c2n(C)c1=O	+	+	122.4*	u	+	+	142.1*	159.4*	+
O=C1Nc2ccccc2/C1=C/c1cnc(-c2ccccc2)[nH]1	138.2*	73.3*	58.7*	-10.2	161.6*	81.0*	102.0*	117.4*	29.6*
Cc1c2cc(O)c(=O)cc-2oc2cc(O)c(O)cc12	107.3*	184.8*	129.3*	u	x	48.1*	114.5*	x	196.5*
SMILES	Bcl-xL primary	GLD-1 TGE inh	EBV gp42 inh	MEX-5 binding	MCL1-BIM inh	E coli Lon inh	BCLXL inh confirm	MCL1 BIM confirm	eLon confirm	others
O=[N+]([O-])c1cccnc1-n1cnc2ccccc21	3.4	5.9	-7.0	-0.8	5.0	-11.6	x	x	x
Cc1cc(C)n2nc(C)c(Br)c2n1	-1.3	5.8	-9.7	-0.9	6.9	2.2	x	x	x
C=CCN1C=C2C(=O)C(C)(OC(=O)c3ccc(OC)cc3)C(=O)C(c3ccco3)=C2C=C1CCCC (stereo unspecified)	67.2*	53.8*	7.5	-5.2	71.3*	41.5*	41.3*	61.8*	9.1
Cc1c(C(=O)N2CCC3(CC2)CC(=O)c2ccccc2O3)cccc1[N+](=O)[O-]	-1.2	43.8*	x	0.2	-0.1	-10.1	x	x	x	GLD-1 TGE cf=-3.7
O=C(O)[C@H](Cc1ccccc1)NC(=O)N1CCN(c2cccc(C(F)(F)F)c2)CC1	7.6	4.4	-9.1	-1.7	5.0	-2.5	x	x	x
CCN(CC)S(=O)(=O)c1cccc(C(=O)N/N=C2\CCCC(=O)C2)c1	41.5*	114.2*	4.8	-2.7	55.9*	87.0*	8.4	12.7	-27.0
CCc1nc2c(OCc3ccccc3)cccn2c1N(Cc1ccccc1)C(C)=O	x	x	x	x	x	2.2	x	x	x
COc1ccc(C(=O)c2ccsc2N)cc1	105.2*	65.8*	x	0.1	108.0*	90.2*	14.3	17.7	5.8
CCOC(=O)C1=C(C)NC(=O)CC1c1ccccc1 (stereo unspecified)	3.3	-1.3	-0.7	-1.8	-11.2	-3.2	x	x	x
NC(=O)c1cc[n+](CC(=O)NC(=O)Nc2ccccc2)cc1	5.7	3.1	x	x	1.4	-4.2	x	x	x
